Data reported in ChEMBL document CHEMBL3988442, “University of Dundee, Small-Polar-MMV Screening Library” (2021).

Legend:
[1] = biological target: T1, Aspartate--tRNA(Asp/Asn) ligase (Mycobacterium tuberculosis (strain ATCC 25618 / H37Rv)) (UniProt P9WFW3); assay: Assay for Asp RNA synthetase-1 from Mycobacterium tuberculosis; assay type: functional; design: scale not given: direction of the effect not stated beside the values; conditions: 30 µM; further: in the data most compounds retested in dose-response had high values
T1 sequence (whole entry): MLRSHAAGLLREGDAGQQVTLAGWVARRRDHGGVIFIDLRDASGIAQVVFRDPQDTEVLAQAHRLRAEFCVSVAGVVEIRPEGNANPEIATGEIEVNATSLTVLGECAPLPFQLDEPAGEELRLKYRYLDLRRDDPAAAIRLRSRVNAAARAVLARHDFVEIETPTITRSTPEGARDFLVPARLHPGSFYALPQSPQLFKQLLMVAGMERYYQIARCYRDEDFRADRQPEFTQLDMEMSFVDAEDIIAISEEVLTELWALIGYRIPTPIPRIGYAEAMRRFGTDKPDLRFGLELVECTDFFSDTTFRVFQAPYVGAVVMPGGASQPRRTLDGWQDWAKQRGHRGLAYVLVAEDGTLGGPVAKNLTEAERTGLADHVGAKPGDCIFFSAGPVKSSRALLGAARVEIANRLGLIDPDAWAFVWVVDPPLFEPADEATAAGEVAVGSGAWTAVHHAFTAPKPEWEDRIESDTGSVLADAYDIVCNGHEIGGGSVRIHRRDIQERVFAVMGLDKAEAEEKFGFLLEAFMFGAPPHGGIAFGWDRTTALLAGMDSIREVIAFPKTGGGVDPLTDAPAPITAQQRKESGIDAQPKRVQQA

[2] = biological target: Shiga toxin 2 (Escherichia coli O157:H7) (UniProt P09385+P09386); assay: E. coli 0.157:H7 Shiga Toxin SOP - stx2 screening assay; assay type: functional; design: scale not given: direction of the effect not stated beside the values; conditions: 30 µM

Structure (SMILES): CN(C)S(=O)(=O)N1CCCC1CC(=O)c1cccs1 (configuration not stated)
- Percent Effect [1]: 2.35%
- Percent Effect [2]: -10.2%

Structure (SMILES): COc1c(CNCc2ccnc(N3CCCC3)c2)c(C)nn1C
- Percent Effect [1]: 2.34%
- Percent Effect [2]: -55.3%

Structure (SMILES): CCc1nnc2n1CCN(C(=O)c1ccc(C(F)(F)F)nc1C)C2
- Percent Effect [1]: 1.43%
- Percent Effect [2]: -8.18%

Structure (SMILES): Fc1cccc(Oc2ccc(CNCC3CNc4ccnn4C3)cn2)c1 (configuration not stated)
- Percent Effect [1]: -6.37%
- Percent Effect [2]: -101%

Structure (SMILES): CN(C)CCN(C)C(=O)c1cnc2c(c1)nc(-c1ccccc1Cl)n2C
- Percent Effect [1]: 7.01%
- Percent Effect [2]: 9.89%

Structure (SMILES): Fc1ccc(-c2nnc(CN3CCOC(Cn4cncn4)C3)o2)cc1 (configuration not stated)
- Percent Effect [1]: 1.55%
- Percent Effect [2]: -15.2%

Structure (SMILES): Cc1cc(-c2cnn(CCNC(=O)C3CCCO3)c2C2CC2)on1 (configuration not stated)
- Percent Effect [1]: -4.09%
- Percent Effect [2]: 7.9%

Structure (SMILES): NC(=O)C1CCN(c2nc3nccc(-c4ccccn4)c3c(=O)[nH]2)CC1
- Percent Effect [1]: 1.02%
- Percent Effect [2]: 2.69%

Structure (SMILES): O=C(COCc1nc(-c2ccncc2)no1)NC1CCCCC1
- Percent Effect [1]: 2.71%
- Percent Effect [2]: -15.1%

Structure (SMILES): CCc1ncncc1C(=O)N1CCCN(Cc2ccc(C)cc2)CC1
- Percent Effect [1]: 7.33%
- Percent Effect [2]: 16.1%

Structure (SMILES): COCC1c2c(cnn2CC2CC2)CCN1Cc1cccs1 (configuration not stated)
- Percent Effect [1]: -0.524%
- Percent Effect [2]: 0.46%

Structure (SMILES): Cc1ccc(CNC2CCN(CCc3ccncc3)CC2)cc1C
- Percent Effect [1]: -5.11%
- Percent Effect [2]: -49.6%

Structure (SMILES): CC1CCCN(CCNC(=O)c2ccn(-c3ccccc3)n2)C1 (configuration not stated)
- Percent Effect [1]: 5.86%
- Percent Effect [2]: -20.3%

Structure (SMILES): Cn1cnc2c1C(COCC1CC1)CN(Cc1ccc3c(c1)OCO3)C2 (configuration not stated)
- Percent Effect [1]: 0.999%
- Percent Effect [2]: -23.1%

Structure (SMILES): Cc1cc2c(=O)n3c(nc2s1)CCN(Cc1ccncc1)CC3
- Percent Effect [1]: -2.01%
- Percent Effect [2]: -22.9%

Structure (SMILES): O=C(Nc1cccc(Cl)c1)c1nn(C2CCS(=O)(=O)C2)c2c1CCCC2 (configuration not stated)
- Percent Effect [1]: 6.98%
- Percent Effect [2]: 5.07%

Structure (SMILES): Cc1cnn(CC2CN(Cc3nccn3C)CCO2)c1 (configuration not stated)
- Percent Effect [1]: -3.32%
- Percent Effect [2]: 17.1%

Structure (SMILES): Cc1nn(C)c(C)c1CC(=O)N1CCC(N(C)c2cccnn2)CC1
- Percent Effect [1]: -4.15%
- Percent Effect [2]: 27.2%

Structure (SMILES): O=C(c1cc(C2CC2)on1)N1CC[C@]2(C[C@H](Oc3cccnc3)CO2)C1
- Percent Effect [1]: 6.67%
- Percent Effect [2]: 7.42%

Structure (SMILES): Cc1ncsc1C(=O)NC1CCN(CC(=O)N(C)C(C)(C)C#N)CC1
- Percent Effect [1]: -2.42%
- Percent Effect [2]: 25.4%

Structure (SMILES): CC(C)n1ccnc1CN1CCCN(C(=O)c2cccnc2O)CC1
- Percent Effect [1]: -2.15%
- Percent Effect [2]: -43.9%

Structure (SMILES): CCCNC(=O)N1CCC(Oc2cc(C)ccc2F)(C(=O)O)CC1
- Percent Effect [1]: -3.4%
- Percent Effect [2]: 8.44%

Structure (SMILES): O=C(c1cccnc1)N1CCCC2(CCN(c3ccsc3)C2=O)C1 (configuration not stated)
- Percent Effect [1]: 7.21%
- Percent Effect [2]: -14.1%

Structure (SMILES): O=C(CN(Cc1ccccc1)CC1CCOCC1)Nc1nccs1
- Percent Effect [1]: 2.07%
- Percent Effect [2]: -19%

Structure (SMILES): Cc1ccc(C(=O)N2CCCS2(=O)=O)cc1Cl
- Percent Effect [1]: -5.6%
- Percent Effect [2]: -5.68%

Structure (SMILES): Cc1ncnc2c1CCN(Cc1cccs1)CC2
- Percent Effect [1]: 9.2%
- Percent Effect [2]: -21.2%

Structure (SMILES): O=C(CO[C@@H]1CC[C@H]2[C@H]1OCCN2CC1CCOCC1)N1CCCC1
- Percent Effect [1]: 0.943%
- Percent Effect [2]: -4.47%

Structure (SMILES): Cn1cc(C(=O)N2CCCC(Cc3nccs3)C2)cn1 (configuration not stated)
- Percent Effect [1]: 2.4%
- Percent Effect [2]: 14.9%

Structure (SMILES): c1coc(-c2noc(CN3CCC(c4ccn[nH]4)CC3)n2)c1
- Percent Effect [1]: 0.546%
- Percent Effect [2]: 0.0749%

Structure (SMILES): CC(C(=O)NCc1ccc(N2CCNC(=O)C2)cc1)n1cncn1 (configuration not stated)
- Percent Effect [1]: 3.94%
- Percent Effect [2]: -118%

Structure (SMILES): CC(C)C(C(=O)N1CCN(Cc2ccncc2)CC1)n1cncn1 (configuration not stated)
- Percent Effect [1]: 7.46%
- Percent Effect [2]: -21.4%

Structure (SMILES): Cc1cc(C)cc(N(C)S(=O)(=O)c2cc(C(=O)O)cs2)c1
- Percent Effect [1]: 2.79%
- Percent Effect [2]: -3.14%

Structure (SMILES): O=C(NCc1nn(-c2ccccc2)c2c1CCC2)NC1CC1
- Percent Effect [1]: 1.63%
- Percent Effect [2]: 9.96%

Structure (SMILES): NC(=O)c1cc(NC(=O)N2CCCCCC2)ccc1F
- Percent Effect [1]: 1.17%
- Percent Effect [2]: -21.4%

Structure (SMILES): Cc1cc(CN2CCN(CC(O)C(C)(C)C)CC2)no1 (configuration not stated)
- Percent Effect [1]: -13.9%
- Percent Effect [2]: 0.649%

Structure (SMILES): CNC(=O)[C@H]1C[C@@H]2CN(S(=O)(=O)c3ccccc3)C[C@@H]2N1C
- Percent Effect [1]: -3.51%
- Percent Effect [2]: -39.6%

Structure (SMILES): Cc1csc(Nc2nccnc2C2CCCN2C(=O)C(C)C)n1 (configuration not stated)
- Percent Effect [1]: 7.04%
- Percent Effect [2]: 13.1%

Structure (SMILES): Cc1nc(C)n(CC2CN(CCOCC(F)(F)F)CCO2)n1 (configuration not stated)
- Percent Effect [1]: 3.1%
- Percent Effect [2]: 8.57%

Structure (SMILES): CC(C)Cc1ccc(S(=O)(=O)Nc2ccc(=O)n(C)c2)cc1
- Percent Effect [1]: 30.2%
- Percent Effect [2]: -23.8%

Structure (SMILES): Cc1cc(CN2CCC(CNC(=O)c3ccc(O)c(Cl)c3)C2)[nH]n1 (configuration not stated)
- Percent Effect [1]: 3.15%
- Percent Effect [2]: -15.7%

Structure (SMILES): CCCc1nc(CN2CCCC(Cn3cncn3)C2)no1 (configuration not stated)
- Percent Effect [1]: -3.39%
- Percent Effect [2]: -26.6%

Structure (SMILES): CN(Cc1cccc(Cl)c1)S(=O)(=O)N1CCOCC1
- Percent Effect [1]: 2.4%
- Percent Effect [2]: 7.77%

Structure (SMILES): CCC(O)CNC(=O)c1coc(COc2ccc3sc(C)nc3c2)n1 (configuration not stated)
- Percent Effect [1]: 5.32%
- Percent Effect [2]: -27.2%

Structure (SMILES): Cn1cc(CN2CCCC3(CCN(Cc4cccnc4)C3=O)C2)cn1 (configuration not stated)
- Percent Effect [1]: -1.18%
- Percent Effect [2]: -7.77%

Structure (SMILES): CS(=O)(=O)N1CCCCCC1C1CCN(c2ncccn2)CC1 (configuration not stated)
- Percent Effect [1]: -3.75%
- Percent Effect [2]: 24.4%

Structure (SMILES): COCc1ccccc1C(=O)N1CCCC(n2nc(C)cc2C)C1 (configuration not stated)
- Percent Effect [1]: -2.97%
- Percent Effect [2]: -10.9%
